Test results taken from article PMC7862700, “An all-to-all approach to the identification of sequence-specific readers for epigenetic DNA modifications on cytosine”.

Experiments:
Assay in all cases: DAPPL (digital affinity profiling via proximity ligation, sequencing); 10 mM Tris-HCl pH 7.5, 50 mM NaCl, 1 mM DTT, 4% glycerol, room temperature, 30 min; GST-TFs on glutathione beads, 16-mer random dsDNA library, 0.1% formaldehyde crosslink after washing; high values mean tight binding
Conditions in all cases: protein: recombinant; tags: N-terminal GST; dsDNA, one strand shown
FLI1 = target: T1, FLI1 (Homo sapiens, UniProt Q01543 1-452)
T1 sequence: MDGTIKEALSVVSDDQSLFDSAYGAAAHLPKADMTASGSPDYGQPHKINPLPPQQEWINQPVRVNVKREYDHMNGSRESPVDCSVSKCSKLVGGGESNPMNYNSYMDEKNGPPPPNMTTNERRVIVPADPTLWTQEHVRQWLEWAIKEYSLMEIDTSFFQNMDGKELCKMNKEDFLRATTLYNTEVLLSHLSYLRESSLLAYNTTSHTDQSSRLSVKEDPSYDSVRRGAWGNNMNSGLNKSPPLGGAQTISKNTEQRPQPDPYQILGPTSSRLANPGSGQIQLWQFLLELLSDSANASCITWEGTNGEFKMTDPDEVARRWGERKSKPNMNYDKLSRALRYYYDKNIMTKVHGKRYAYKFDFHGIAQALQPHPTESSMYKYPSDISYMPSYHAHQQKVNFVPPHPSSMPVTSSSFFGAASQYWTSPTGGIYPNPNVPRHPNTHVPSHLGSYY
Summary of the method: (§1)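 Human transcription factors were made in yeast as GST fusions, captured on glutathione beads and barcoded with DNA. With a tag-only sample included, the pool was incubated with 200 nmole of a random double-stranded 16-mer DNA library in Tris/NaCl/DTT/glycerol buffer at room temperature for 30 min, then crosslinked with 0.1% formaldehyde after washing, ligated by proximity, amplified and sequenced. For binding signal, each hexamer's read frequency for a factor is divided by its frequency for the tag-only sample.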

ELK1 = target: T2, ELK1 (Homo sapiens, UniProt P19419 1-428)
T2 sequence: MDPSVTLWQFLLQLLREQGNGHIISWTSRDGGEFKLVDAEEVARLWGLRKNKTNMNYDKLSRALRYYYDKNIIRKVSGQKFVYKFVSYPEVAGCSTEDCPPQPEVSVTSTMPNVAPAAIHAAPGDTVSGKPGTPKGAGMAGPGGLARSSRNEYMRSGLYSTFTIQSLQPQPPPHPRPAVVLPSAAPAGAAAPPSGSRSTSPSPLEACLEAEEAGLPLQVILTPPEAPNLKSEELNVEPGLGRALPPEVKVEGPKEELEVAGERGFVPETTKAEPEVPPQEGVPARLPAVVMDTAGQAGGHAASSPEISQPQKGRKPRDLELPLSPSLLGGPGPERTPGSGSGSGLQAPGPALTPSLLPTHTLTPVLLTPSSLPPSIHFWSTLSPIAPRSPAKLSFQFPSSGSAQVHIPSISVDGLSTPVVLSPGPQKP
Summary of the method: as §1

GABPA = target: T3, GABPA (Homo sapiens, UniProt Q06546 1-454)
T3 sequence: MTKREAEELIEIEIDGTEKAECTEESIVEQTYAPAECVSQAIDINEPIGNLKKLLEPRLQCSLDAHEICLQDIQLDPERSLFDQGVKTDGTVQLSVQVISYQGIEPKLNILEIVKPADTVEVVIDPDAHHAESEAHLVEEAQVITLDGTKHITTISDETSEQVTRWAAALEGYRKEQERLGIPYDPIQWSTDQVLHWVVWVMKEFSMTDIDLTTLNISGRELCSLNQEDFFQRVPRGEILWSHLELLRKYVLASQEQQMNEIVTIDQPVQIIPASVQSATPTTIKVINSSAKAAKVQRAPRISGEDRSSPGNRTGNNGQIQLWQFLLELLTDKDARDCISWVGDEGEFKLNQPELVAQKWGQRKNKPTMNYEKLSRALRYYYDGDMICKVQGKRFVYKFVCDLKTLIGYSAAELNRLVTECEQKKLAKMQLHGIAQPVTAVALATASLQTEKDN
Summary of the method: as §1

ERG = target: T4, ERG (Homo sapiens, UniProt P11308 1-479)
T4 sequence: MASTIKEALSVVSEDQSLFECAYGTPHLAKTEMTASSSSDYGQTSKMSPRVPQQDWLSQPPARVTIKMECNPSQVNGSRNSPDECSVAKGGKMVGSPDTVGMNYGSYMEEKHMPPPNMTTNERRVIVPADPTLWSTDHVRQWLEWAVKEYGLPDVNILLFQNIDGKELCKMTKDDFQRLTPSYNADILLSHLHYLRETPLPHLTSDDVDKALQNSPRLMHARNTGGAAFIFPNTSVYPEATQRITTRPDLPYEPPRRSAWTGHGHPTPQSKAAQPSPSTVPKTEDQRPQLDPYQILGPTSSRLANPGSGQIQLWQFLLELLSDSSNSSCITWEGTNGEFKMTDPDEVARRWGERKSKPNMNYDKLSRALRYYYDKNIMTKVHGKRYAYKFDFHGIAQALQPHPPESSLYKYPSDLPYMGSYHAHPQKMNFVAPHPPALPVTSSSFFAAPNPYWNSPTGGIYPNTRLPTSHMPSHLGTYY
Summary of the method: as §1

ELF1 = ELF1 (Homo sapiens, UniProt P32519 1-619)
Summary of the method: as §1

EHF = target: T5, EHF (Homo sapiens, UniProt Q9NZC4 1-300)
T5 sequence: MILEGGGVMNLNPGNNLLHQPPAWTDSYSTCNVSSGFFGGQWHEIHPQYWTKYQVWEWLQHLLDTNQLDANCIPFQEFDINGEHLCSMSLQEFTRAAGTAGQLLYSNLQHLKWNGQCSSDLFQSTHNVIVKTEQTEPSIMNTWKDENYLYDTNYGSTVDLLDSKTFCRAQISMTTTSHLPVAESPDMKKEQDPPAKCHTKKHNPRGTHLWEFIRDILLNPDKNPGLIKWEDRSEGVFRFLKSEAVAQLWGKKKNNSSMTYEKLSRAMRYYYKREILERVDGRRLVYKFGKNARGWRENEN
Summary of the method: as §1

SPI1 = SPI1 (Homo sapiens, UniProt P17947 1-270)
Summary of the method: as §1

SPIB = SPIB (Homo sapiens, UniProt Q01892 1-262)
Summary of the method: as §1

ELK3 = target: T6, ELK3 (Homo sapiens, UniProt P41970 1-407)
T6 sequence: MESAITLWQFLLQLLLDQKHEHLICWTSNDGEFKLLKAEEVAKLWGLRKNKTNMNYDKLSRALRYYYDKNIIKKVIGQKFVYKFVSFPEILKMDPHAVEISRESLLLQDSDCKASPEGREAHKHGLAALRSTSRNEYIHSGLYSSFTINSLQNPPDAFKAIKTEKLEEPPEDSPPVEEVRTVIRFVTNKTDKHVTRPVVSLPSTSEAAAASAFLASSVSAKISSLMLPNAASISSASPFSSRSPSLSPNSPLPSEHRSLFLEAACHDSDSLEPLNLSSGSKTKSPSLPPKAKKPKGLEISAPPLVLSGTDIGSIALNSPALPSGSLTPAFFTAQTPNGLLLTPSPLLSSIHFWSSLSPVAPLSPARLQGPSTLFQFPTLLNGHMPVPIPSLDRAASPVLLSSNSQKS
Summary of the method: as §1

Sequence of ELF1 (P32519 whole entry): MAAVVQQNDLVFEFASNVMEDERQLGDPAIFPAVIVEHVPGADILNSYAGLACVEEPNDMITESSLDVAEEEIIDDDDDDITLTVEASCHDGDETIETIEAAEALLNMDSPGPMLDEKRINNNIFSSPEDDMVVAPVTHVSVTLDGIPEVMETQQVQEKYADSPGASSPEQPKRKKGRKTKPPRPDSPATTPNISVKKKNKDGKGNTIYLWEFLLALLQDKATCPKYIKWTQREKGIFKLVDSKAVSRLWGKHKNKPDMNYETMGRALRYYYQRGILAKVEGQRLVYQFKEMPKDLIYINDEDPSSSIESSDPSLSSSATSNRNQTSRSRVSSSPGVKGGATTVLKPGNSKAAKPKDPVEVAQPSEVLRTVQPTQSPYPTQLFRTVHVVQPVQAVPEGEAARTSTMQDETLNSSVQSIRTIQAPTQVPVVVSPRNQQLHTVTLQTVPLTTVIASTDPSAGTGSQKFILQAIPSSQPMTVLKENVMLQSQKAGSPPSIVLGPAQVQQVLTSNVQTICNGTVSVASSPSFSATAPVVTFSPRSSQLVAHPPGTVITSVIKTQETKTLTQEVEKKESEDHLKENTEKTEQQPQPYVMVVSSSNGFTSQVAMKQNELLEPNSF
Sequence of SPIB (Q01892 whole entry): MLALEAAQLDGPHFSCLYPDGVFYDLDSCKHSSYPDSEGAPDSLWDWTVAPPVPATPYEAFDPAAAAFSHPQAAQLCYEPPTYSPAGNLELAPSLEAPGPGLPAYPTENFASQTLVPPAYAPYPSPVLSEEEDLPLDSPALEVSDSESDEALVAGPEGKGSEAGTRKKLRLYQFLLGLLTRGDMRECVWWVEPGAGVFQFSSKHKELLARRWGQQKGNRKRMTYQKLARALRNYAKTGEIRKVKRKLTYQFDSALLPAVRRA

For TCCCAT, the binding signal (FLI1) was 1.36 fold enrichment (6-mer frequency, TF over GST control), the binding signal (ELK1) was 1.37 fold enrichment (6-mer frequency, TF over GST control) and the binding signal (GABPA) was 1.51 fold enrichment (6-mer frequency, TF over GST control). The binding signal (ERG) was 1.45 fold enrichment (6-mer frequency, TF over GST control), the binding signal (ELF1) was 1.44 fold enrichment (6-mer frequency, TF over GST control) and the binding signal (EHF) was 1.43 fold enrichment (6-mer frequency, TF over GST control). The binding signal (SPI1) was 1.28 fold enrichment (6-mer frequency, TF over GST control), the binding signal (SPIB) was 1.48 fold enrichment (6-mer frequency, TF over GST control) and the binding signal (ELK3) was 1.47 fold enrichment (6-mer frequency, TF over GST control).
